The panel holds about 79,000 compounds, 15% with a hit somewhere; the sample as a whole holds those more often. Unmarked numbers belong to inactive results. Active and inactive are the calls of the source. Cut-off read from the data, not from the text of the source: active = growth inhibition above about 70%; inactive = the rest.

Assay [1] in a line: NCI Yeast Anticancer Drug Screen. Data for the rad50 strain (AID 155).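 Note: 0% = growth of vehicle-only cultures of the same strain.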 The conditions noted are these: S. cerevisiae rad50 strain growth inhibition, active compounds read high. In a few lines:
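Genetically altered yeast (DNA repair pathway); compound treatment; growth inhibition vs vehicle ctrl.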

Assay [2] in a line: NCI Yeast Anticancer Drug Screen. Data for the mec2-1 strain (AID 157). The settings on record: S. cerevisiae mec2-1 strain, active compounds read high. In a few lines: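 Strain: mec2-1 (DNA repair/cell cycle alteration). Compound exposure, then growth measured; inhibition expressed relative to vehicle.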
A short description of assay [3]: NCI Yeast Anticancer Drug Screen. Data for the sgs1 mgt1 strain (AID 161).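 Note: 0% = growth of cultures given vehicle only.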 The conditions noted are these: S. cerevisiae sgs1 mgt1 strain, active compounds read high. In outline:
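Genetically altered yeast, compound exposure, growth inhibition relative to vehicle.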

Assay [4] can be described thus: NCI Yeast Anticancer Drug Screen. Data for the cln2 rad14 strain (AID 165).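 Note: 0% = growth equal to vehicle treated cultures.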 The settings on record: S. cerevisiae cln2 rad14 strain, active compounds read high. In a few lines:
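Compounds are applied to the cln2 rad14 yeast strain, and growth is then compared with that of vehicle-treated cultures to give inhibition.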

Assay [5] is described as follows: NCI Yeast Anticancer Drug Screen. Data for the bub3 strain (AID 167). The conditions noted are these: S. cerevisiae bub3 mutant strain, active compounds read high. In a few lines: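 Yeast carrying a defined mutation is treated with each compound, and growth is compared with that of vehicle-exposed cells to give inhibition.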
Assay [6] is described as follows: NCI Yeast Anticancer Drug Screen. Data for the mlh1 rad18 strain (AID 175). The conditions noted are these: S. cerevisiae mlh1 rad18 strain growth inhibition, active compounds read high. In outline:
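Read-out is yeast growth inhibition, calculated against vehicle-only controls. The compound was applied to a strain engineered with DNA damage repair alterations.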

Where [7] appears, read: at 5.0 µM (retest, dose inferred, filed as 0.5).
Setting [8] is: at 50.0 µM (retest, dose inferred, filed as 5.0).

In the case of `C=C(c1ccc2nc(NC(=O)OC)[nH]c2c1)c1cccs1`, the growth inhibition is -4% in assay [1] (setting [7]); 47% in assay [1] (setting [8]); 61.3% in assay [1] (at 50.0 µM); -7% in assay [2] (setting [7]); 88% (active) in assay [2] (setting [8]); 93.2% (active) in assay [2] (at 50.0 µM). The growth inhibition was -4% in assay [3] (setting [7]); 72% (active) in assay [3] (setting [8]); 91.8% (active) in assay [3] (at 50.0 µM); -9% in assay [4] (setting [7]); 18% in assay [4] (setting [8]); 41.1% in assay [4] (at 50.0 µM). Also, the growth inhibition in assay [5] (setting [7]) is -3%; in assay [5] (setting [8]), 84% (active); in assay [5] (at 50.0 µM), 90.5% (active); in assay [6] (setting [7]), -9%; in assay [6] (setting [8]), 92% (active); in assay [6] (at 50.0 µM) it was 95% (active).

`O=C(O)CCCc1ccc2ccccc2c1`: the growth inhibition in assay [1] (setting [7]) was -5%; in assay [1] (setting [8]), 0%; in assay [1] (at 50.0 µM), 17.4%; in assay [2] (setting [7]), 11%; in assay [2] (setting [8]), -1%; in assay [2] (at 50.0 µM), -27.1%. The growth inhibition in assay [3] (setting [7]) is 10%; in assay [3] (setting [8]), 6%; in assay [3] (at 50.0 µM), 11.9%; in assay [4] (setting [7]) it was 14%; in assay [4] (setting [8]), -71%; in assay [4] (at 50.0 µM), 40%. Moreover, the growth inhibition was 13% in assay [5] (setting [7]); 0% in assay [5] (setting [8]); 5.65% in assay [5] (at 50.0 µM); -1% in assay [6] (setting [7]); 9% in assay [6] (setting [8]); 12% in assay [6] (at 50.0 µM).

Turning to `CC(=O)C(C(C)=O)C1C=CC=CC=C1`, the growth inhibition in assay [1] (setting [7]) is -149%; in assay [1] (setting [8]) it was 93% (active); in assay [1] (at 50.0 µM), 97% (active); in assay [2] (setting [7]), -42%; in assay [2] (setting [8]), 87% (active); in assay [2] (at 50.0 µM), 92.5% (active). Also, the growth inhibition in assay [3] (setting [7]) is -59%; in assay [3] (setting [8]), 90% (active); in assay [3] (at 50.0 µM), 91.8% (active); in assay [4] (setting [7]), -59%; in assay [4] (setting [8]), 77% (active); in assay [4] (at 50.0 µM), 80% (active). The growth inhibition in assay [5] (setting [7]) was -73%; in assay [5] (setting [8]), 86% (active); in assay [5] (at 50.0 µM), 92.5% (active); in assay [6] (setting [7]) it was -139%; in assay [6] (setting [8]), 92% (active); in assay [6] (at 50.0 µM) it was 96.9% (active).

On to `COC(=O)c1ccccc1C=C(c1ccc([N+](=O)[O-])cc1)c1ccc([N+](=O)[O-])cc1`, for which the growth inhibition in assay [1] (setting [7]) is 4%; in assay [1] (setting [8]), 94% (active); in assay [1] (at 50.0 µM), 93.2% (active); in assay [2] (setting [7]), -2%; in assay [2] (setting [8]), 99% (active); in assay [2] (at 50.0 µM), 95.8% (active). Moreover, the growth inhibition was 4% in assay [3] (setting [7]); 98% (active) in assay [3] (setting [8]); 96.5% (active) in assay [3] (at 50.0 µM); -11% in assay [4] (setting [7]); 97% (active) in assay [4] (setting [8]); 95.1% (active) in assay [4] (at 50.0 µM). The growth inhibition in assay [5] (setting [7]) is -2%; in assay [5] (setting [8]), 98% (active); in assay [5] (at 50.0 µM) it was 94.6% (active); in assay [6] (setting [7]) it was 28%; in assay [6] (setting [8]), 97% (active); in assay [6] (at 50.0 µM) it was 96% (active).

With `Cc1c(-c2ccc(C(=N)N)cc2)oc(-c2ccc(C(=N)N)cc2)c1C`, the growth inhibition in assay [1] (setting [7]) was 88% (active); in assay [1] (setting [8]), 98% (active); in assay [1] (at 50.0 µM), 89% (active); in assay [2] (setting [7]), 84% (active); in assay [2] (setting [8]) it was 98% (active); in assay [2] (at 50.0 µM) it was 90% (active). Also, the growth inhibition is 92% (active) in assay [3] (setting [7]); 99% (active) in assay [3] (setting [8]); 88.1% (active) in assay [3] (at 50.0 µM); 80% (active) in assay [4] (setting [7]); 96% (active) in assay [4] (setting [8]); 89% (active) in assay [4] (at 50.0 µM). The growth inhibition was 87% (active) in assay [5] (setting [7]); 99% (active) in assay [5] (setting [8]); 86% (active) in assay [5] (at 50.0 µM); 90% (active) in assay [6] (setting [7]); 97% (active) in assay [6] (setting [8]); 84.5% (active) in assay [6] (at 50.0 µM).

With `CCN(CCO)CC1OC(OC)C2OC(C)(C)OC12` (stereo not given), the growth inhibition in assay [1] (setting [7]) was -1%; in assay [1] (setting [8]), 83% (active); in assay [1] (at 50.0 µM), 10%; in assay [2] (setting [7]) it was 0%; in assay [2] (setting [8]), 91% (active); in assay [2] (at 50.0 µM), 2.55%. In addition, the growth inhibition in assay [3] (setting [7]) is -2%; in assay [3] (setting [8]) it was 84% (active); in assay [3] (at 50.0 µM), -0.9%; in assay [4] (setting [7]) it was -3%; in assay [4] (setting [8]), 83% (active); in assay [4] (at 50.0 µM) it was 85.8% (active). The growth inhibition in assay [5] (setting [7]) was -2%; in assay [5] (setting [8]) it was 89% (active); in assay [5] (at 50.0 µM), 24.5%; in assay [6] (setting [7]), -1%; in assay [6] (setting [8]) it was 90% (active); in assay [6] (at 50.0 µM), 35.7%.

Turning to `Cc1c2ccncc2c(C)c2c1[nH]c1ccc(OCCN(C)C)cc12`, the growth inhibition in assay [1] (setting [7]) is 28%; in assay [1] (setting [8]), 93% (active); in assay [1] (at 50.0 µM) it was 99% (active); in assay [2] (setting [7]) it was 5%; in assay [2] (setting [8]), 43%; in assay [2] (at 50.0 µM) it was 77.3% (active). For the same compound, the growth inhibition in assay [3] (setting [7]) was 5%; in assay [3] (setting [8]), 53%; in assay [3] (at 50.0 µM), 93.3% (active); in assay [4] (setting [7]), 7%; in assay [4] (setting [8]), 40%; in assay [4] (at 50.0 µM), 71.8% (active). The growth inhibition in assay [5] (setting [7]) is 4%; in assay [5] (setting [8]), 32%; in assay [5] (at 50.0 µM), 88.9% (active); in assay [6] (setting [7]), 7%; in assay [6] (setting [8]), 51%; in assay [6] (at 50.0 µM), 96.3% (active).

`NC(=O)NCCCCC1NC(=S)N(c2ccccc2)C1=O` (stereo not given): the growth inhibition in assay [1] (setting [7]) was -5%; in assay [1] (setting [8]), -4%; in assay [1] (at 50.0 µM), -3.85%; in assay [2] (setting [7]) it was -8%; in assay [2] (setting [8]) it was -16%; in assay [2] (at 50.0 µM) it was -3.45%. Also, the growth inhibition is -7% in assay [3] (setting [7]); 47% in assay [3] (setting [8]); 29.8% in assay [3] (at 50.0 µM); -3% in assay [4] (setting [7]); -3% in assay [4] (setting [8]); -4.9% in assay [4] (at 50.0 µM). Further, the growth inhibition was -9% in assay [5] (setting [7]); -7% in assay [5] (setting [8]); 5.05% in assay [5] (at 50.0 µM); -9% in assay [6] (setting [7]); -8% in assay [6] (setting [8]); -12.3% in assay [6] (at 50.0 µM).

Regarding `Clc1ccc(C2=CCCc3ccccc32)cc1`, the growth inhibition in assay [1] (setting [7]) was -3%; in assay [1] (setting [8]) it was 1%; in assay [1] (at 50.0 µM), 91.1% (active); in assay [2] (setting [7]), 6%; in assay [2] (setting [8]), -4%; in assay [2] (at 50.0 µM) it was 96.2% (active). The growth inhibition in assay [3] (setting [7]) was -14%; in assay [3] (setting [8]), 7%; in assay [3] (at 50.0 µM), 95.8% (active); in assay [4] (setting [7]) it was 5%; in assay [4] (setting [8]), -19%; in assay [4] (at 50.0 µM), 95.7% (active). In addition, the growth inhibition in assay [5] (setting [7]) was 6%; in assay [5] (setting [8]), -2%; in assay [5] (at 50.0 µM), 88.5% (active); in assay [6] (setting [7]), -2%; in assay [6] (setting [8]), 3%; in assay [6] (at 50.0 µM) it was 96.5% (active).

As to `O=C(O)NCc1ccccc1` (tested in a mixture with another compound), the growth inhibition in assay [1] (setting [7]) was 11%; in assay [1] (setting [8]), 94% (active); in assay [1] (at 50.0 µM), 94% (active); in assay [2] (setting [7]), -12%; in assay [2] (setting [8]), 40%; in assay [2] (at 50.0 µM), 14.8%. Besides, the growth inhibition in assay [3] (setting [7]) was -5%; in assay [3] (setting [8]), 74% (active); in assay [3] (at 50.0 µM), 36.1%; in assay [4] (setting [7]), 5%; in assay [4] (setting [8]), 98% (active); in assay [4] (at 50.0 µM), 60%. Also, the growth inhibition in assay [5] (setting [7]) is 23%; in assay [5] (setting [8]) it was 98% (active); in assay [5] (at 50.0 µM) it was 87.5% (active); in assay [6] (setting [7]) it was 3%; in assay [6] (setting [8]), 80% (active); in assay [6] (at 50.0 µM) it was 88% (active).

(Values after PubChem BioAssay (NCI).)
